Screening data deposited in PubChem BioAssay by National Center for Advancing Translational Sciences (NCATS).
mIDH1 inhibitor – inhibitors of human mutant IDH1 R132H; 390,000 compounds, 0.093% hits; Potency, µM (series often up to 76.6 µM), actives largely listed as inhibitors; AID 602179; IDH1-R132H enzyme, NADPH consumption, diaphorase/resazurin fluorescence; O75874; note: nearly all actives have a fitted effect of over 65% in size
Target sequence (O75874 whole entry R132H, stated change not applied): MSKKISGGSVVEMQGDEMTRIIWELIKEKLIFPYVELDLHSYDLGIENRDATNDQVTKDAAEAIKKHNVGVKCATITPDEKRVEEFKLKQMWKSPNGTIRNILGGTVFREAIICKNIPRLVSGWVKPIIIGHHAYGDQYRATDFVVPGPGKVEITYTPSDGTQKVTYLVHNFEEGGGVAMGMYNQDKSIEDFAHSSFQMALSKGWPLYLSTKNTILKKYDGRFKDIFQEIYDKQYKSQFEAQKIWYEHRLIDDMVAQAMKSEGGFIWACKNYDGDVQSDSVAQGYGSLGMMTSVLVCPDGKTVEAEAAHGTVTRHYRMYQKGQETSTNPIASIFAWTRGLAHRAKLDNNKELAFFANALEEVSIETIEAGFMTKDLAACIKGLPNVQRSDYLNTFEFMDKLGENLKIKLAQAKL
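IDH1-R132H (0.5 ug/mL dispensed) in pH 7.5 Tris buffer was preincubated 30 min with compound, then given a substrate mix of 0.016 mM NADPH and 2 mM alpha-KG for 80 min at room temperature; remaining NADPH was read by diaphorase/resazurin fluorescence.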
ELG1 repair inh – ELG1-dependent DNA repair inhibition; HEK293T ELG1-luciferase reporter, luminescence, 16 h; DNA damage induced by 5-fluorouridine; Potency, µM (highest dose often 46.1 µM), usual class: inhibitors; 330,000 compounds, 2.3% hits; note: nearly all actives have a fitted effect of over 55% in size
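In this reporter screen, reduction of luminescence relative to DMSO vehicle indicated activity. Compounds and 5-fluorouridine were added together to 2,000 cells per well, incubated for 16 hr at 37 °C, then developed with ONE-Glo.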
Nrf2 ARE act – Nrf2 pathway activation; Potency, µM (top dose mostly 46.1 µM), usual class: activators; 410,000 compounds, 0.31% hits; AREc32 ARE-luciferase reporter (MCF7-derived line), luminescence, 24 h; note: nearly all actives have a fitted effect of over 65% in size
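AREc32 cells carrying an ARE-driven firefly luciferase reporter were seeded at 1000 cells/well in OPTI-MEM with 5% FBS, then exposed to compound for 24 hr at 37 deg C. Luminescence was read with Steady-Glo after 30 min at RT.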
Nrf2 block – blocks Nrf2 signaling; Potency, µM (top dose mostly 46 µM), most hits filed as inhibitors; A549 ARE-Fluc reporter, luciferase luminescence, 18-24 h; 360,000 compounds, 2.1% hits; note: nearly all actives have a fitted effect of over 60% in size
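A549 ARE_Fluc cells (5000/well, 5% FBS OPTI-MEM) pre-incubated 2 h, then treated with compounds 18-24 h at 37C/5% CO2 in concentration-response. CellTiter-Fluor viability read first; BugLite luciferase luminescence after 15 min at room temperature gives Nrf2 activity.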
A549 tox – kills or reduces viability of A549 cells in Nrf2 counter-screen. A549 ARE-Fluc cells, CellTiter-Fluor viability, 18-24 h. Potency, µM (highest dose often 46 µM), hits mostly inhibitors. 390,000 compounds, 0.16% hits. AID 504648
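A549 ARE-Fluc cells in 5% FBS OPTI-MEM, 5000 cells/well, rested 2 h then exposed to compounds in concentration-response for 18-24 h at 37 °C. Viability by CellTiter-Fluor fluorescence (Ex 405/Em 525) after 30 min; luciferase luminescence (BugLite, 15 min, RT) read afterwards.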
Each line names hits and unclear results; the compound was inactive in the other large screens. An excerpt weighted towards active compounds, which were near 3.8% of everything screened. Calls come from the whole dose curve; as a rule, active = well fitted curve in the direction sought with a large enough effect; inconclusive = small, poorly fitted or top-dose-only effect, or another doubt; inactive = no such curve, though single readings can be large; an effect the other way counts as inactive or inconclusive.

CCC(=O)Nc1ccc(NC(=O)CSc2nc3cc4c(cc3cc2C)CCC4)cc1	ELG1 repair inh inconclusive, Nrf2 block 23µM, A549 tox inconclusive
O=C(CCCSc1ccc(Cl)cc1)Nc1ccccc1O	ELG1 repair inh inconclusive, Nrf2 ARE act 14µM
OC[C@H]1O[C@@H](n2cnc3c(Nc4ccccc4)ncnc32)[C@H](O)[C@@H]1O	ELG1 repair inh inconclusive, Nrf2 block inconclusive
COc1ccc(CCNC(=O)Cn2cc(S(=O)(=O)Cc3ccccc3F)c3ccccc32)cc1OC	none (no result: ELG1 repair inh)
CC1C/C(=C/c2cccn2C)C(=O)/C(=C/c2cccn2C)C1 (stereo not drawn)	ELG1 repair inh inconclusive, Nrf2 ARE act inconclusive, Nrf2 block inconclusive, A549 tox inconclusive
O=C(Cc1ccccc1)N/N=C/c1ccc([N+](=O)[O-])s1	Nrf2 block 20.6µM, A549 tox inconclusive
O=S(=O)(Nc1ccc(Cc2ccncc2)cc1)c1ccc(Cl)c(Cl)c1	A549 tox inconclusive (no result: Nrf2 block)
Cc1ccc(CNC(=O)C2CCN(c3nc4ccccc4n(C)c3=O)CC2)cc1	none (no result: ELG1 repair inh)
COc1ccc(OC)c(CCNC(=O)c2cc3c(s2)-c2c(C)cccc2OC3)c1	none (no result: ELG1 repair inh)
Cc1cccc(NC(=O)Cn2nnc(C(=O)Nc3ccccc3Br)c2N)c1C	Nrf2 block inconclusive (no result: ELG1 repair inh)
COc1ccc(C(=O)N/N=C/c2ccc3cccc(OCc4ccccc4)c3n2)cc1	ELG1 repair inh 15µM, Nrf2 block inconclusive, A549 tox inconclusive
CCn1c(SCc2nc3ccccc3s2)nnc1-c1cccs1	ELG1 repair inh inconclusive, Nrf2 ARE act 14.1µM, Nrf2 block inconclusive
COc1cccc(CNC(=O)C2CCN(S(=O)(=O)c3ccc4c(c3)NC(=O)C(C)S4)CC2)c1 (stereo not drawn)	Nrf2 block 18µM
CC1=C(C(=O)Nc2ccccc2)C(c2coc3ccccc3c2=O)C2=C(CCCC2=O)N1 (stereo not drawn)	Nrf2 block inconclusive
COc1cc(S(=O)(=O)N2CCOCC2)ccc1NC(=O)COC(=O)CC12CC3CC(CC(C3)C1)C2	ELG1 repair inh 18µM, Nrf2 block inconclusive
O=[N+]([O-])c1cnccc1Nc1cccc(F)c1	none
Cc1cc(NC(=O)CCC(=O)N(c2ccc(F)cc2)C(C(=O)NC2CCCC2)c2ccc(C)o2)no1 (stereo not drawn)	ELG1 repair inh inconclusive
CCOc1ccccc1CN1CCC(Oc2ccc(C(=O)NCc3ccccn3)cc2)CC1	Nrf2 block inconclusive
COc1ccc(S(=O)(=O)/N=C2\C=C(Nc3ccc(O)cc3)C(=O)c3ccccc32)cc1	ELG1 repair inh 5.8µM, Nrf2 block inconclusive, A549 tox inconclusive
CCN=C(Nc1ccc2c(c1)OCO2)SC1CC(=O)N(c2ccc(OC)cc2)C1=O (stereo not drawn)	ELG1 repair inh 16µM
CN(C)S(=O)(=O)c1cccc(NC(=O)c2cc(-c3cccs3)nn2-c2cccc(Cl)c2)c1	ELG1 repair inh 12µM
O=C1/C(=C/c2cccc([N+](=O)[O-])c2)CCc2ccccc21	Nrf2 ARE act inconclusive
CCn1c(SCc2nc(-c3cccs3)no2)nnc1-c1c[nH]c2ccccc12	ELG1 repair inh inconclusive, Nrf2 block 18.4µM, A549 tox inconclusive
Nc1ccc(S(=O)(=O)NC2(C(F)(F)F)NC(=O)N(c3cccc(Cl)c3)C2=O)cc1 (stereo not drawn)	Nrf2 block inconclusive (no result: ELG1 repair inh)
Cc1ccc(C2(c3noc(CN4CCC(c5ccncc5)CC4)n3)CCCC2)cc1	ELG1 repair inh 16µM, Nrf2 block inconclusive
CCN(C(=O)Cc1cccs1)c1nnc(-c2cc(OC)c(OC)c(OC)c2)s1	ELG1 repair inh 2.9µM
COc1ccc2c(c1)c(N1CCCC1=O)c(C(=O)Nc1cc(C)c(Cl)cc1OC)n2C	none (no result: ELG1 repair inh)
N=c1c(C(=O)NC2CCCCC2)cc2c(=O)n3ccccc3nc2n1Cc1ccc(F)cc1	ELG1 repair inh 8.2µM
CCOC(=O)/C(=N\Nc1ccc(Cl)cc1)c1csc(Nc2ccccc2)n1	Nrf2 block 16µM, A549 tox inconclusive
Cc1ccc(NC(=O)c2cccc(OCc3c(C)noc3C)c2)c(C)c1	Nrf2 block inconclusive
O=C(C1=NN[C@@H]2C(=O)N(Cc3ccccc3)C(=O)[C@H]12)c1ccc(F)cc1	none
Cn1cnc2c1c(=O)n(Cc1cccc(Cl)c1)c(=O)n2C	none
COc1ccc(CNc2nc3c(c(=O)n(Cc4ccc(Br)cc4)c(=O)n3C)n2C)cc1	ELG1 repair inh inconclusive, Nrf2 block 18µM
CCS(=O)(=O)N1CCc2cc(C(=O)NCCc3ccc(OC)c(OC)c3)ccc21	Nrf2 block 18µM, A549 tox inconclusive (no result: ELG1 repair inh)
COc1ccc(Br)cc1CN(C)C(C)C(=O)Nc1cccc(C(C)=O)c1 (stereo not drawn)	ELG1 repair inh 26µM, Nrf2 block inconclusive
Cc1ccc(OCc2cc(C(=O)N(C)Cc3cnc4ccccn34)no2)cc1C	ELG1 repair inh inconclusive, Nrf2 block inconclusive
CN(CCOc1ccccc1)CC(=O)Nc1cc([N+](=O)[O-])ccc1Cl	ELG1 repair inh inconclusive, Nrf2 block 16µM
CCOC(=O)c1ccc(N2CCN(c3ccccc3F)CC2)c(NC(=O)Nc2cccc(OC)c2)c1	ELG1 repair inh 16µM
CCC(=O)N1CCN(c2ccc(NC(=O)COc3ccccc3Cl)cc2)CC1	ELG1 repair inh 18µM (no result: Nrf2 block)
Cn1c(=O)[nH]c(=O)c2c1nc(CN1CCN(c3cccc(Cl)c3)CC1)n2CCCc1ccccc1	ELG1 repair inh 9.2µM
Cc1c(C(=O)N2CCOCC2)oc2ccc(S(=O)(=O)N3CCCC3)cc12	ELG1 repair inh inconclusive
O=C(NCCCN1CCN(c2ccc(F)cc2)CC1)c1cnn(-c2ccc(F)cc2)c1-n1cccc1	Nrf2 block inconclusive (no result: ELG1 repair inh)
O=C(NCc1ccccc1)C1=C[C@H](c2csc3ccccc23)C[C@H](OCc2ccc(CO)cc2)O1	ELG1 repair inh inconclusive, Nrf2 block inconclusive
O=C(Nc1cccc([N+](=O)[O-])c1)c1ccncc1	Nrf2 ARE act 11.2µM
Cc1ccc(OCc2ccc(C(=O)Nc3c(C)nn(Cc4c(F)c(F)c(F)c(F)c4F)c3C)o2)c([N+](=O)[O-])c1	ELG1 repair inh inconclusive, Nrf2 block 8.2µM
CCC(C)NC(=O)Nc1ccc(Br)cc1 (stereo not drawn)	Nrf2 block inconclusive
CONC(=O)C[C@@H](C#N)NC(=O)[C@@H]1CCCN1C(=O)[C@@H](NC(=O)c1ccc(N)c(Cl)c1)C(C)(C)C	none (no result: mIDH1 inhibitor, ELG1 repair inh, Nrf2 ARE act)
Cc1ccc(CCNC(=O)c2sc3ncccc3c2-n2c(C)ccc2C)cc1	none (no result: ELG1 repair inh, Nrf2 block)
CC1CCN(S(=O)(=O)c2ccc3c(c2)c(=O)c(C(=O)NCc2ccco2)cn3C)CC1	mIDH1 inhibitor inconclusive, ELG1 repair inh 18µM, Nrf2 block inconclusive
N#C/C(=N\Nc1cc(Cl)cc(Cl)c1)c1nnc2n1CCCCC2	Nrf2 block 18µM, A549 tox inconclusive
O=C(OCC#CCSc1nnc(-c2ccccc2)o1)c1ccc(F)cc1	none (no result: mIDH1 inhibitor, ELG1 repair inh, Nrf2 ARE act)
Cc1c(C(=O)N2CCC(C)CC2)oc2ccc(S(=O)(=O)N3CCC4(CC3)OCCO4)cc12	ELG1 repair inh inconclusive, Nrf2 block 21µM
O=C(NCCc1csc(-c2ccccc2)n1)c1ccc(Br)o1	none
